Laboratory results reported in article PMC11995724, “Antibiotic target discovery by integrated phenotypic and activity-based profiling of electrophilic fragments” (Cell chemical biology, 2025).
About 110 (3.4%) of roughly 3,200 compounds showed an effect of 50% or more. For the sample, strong results were picked, then their nearest neighbours and some compounds at random.

What follows are molecules tested on T1, V. cholerae SAD30. Conditions: relative growth, OD600, LB; 25 µM; inhibitor.
T1 construct: SAD30
Parameters: species or system S. aureus MSSA476 (TSB) or V. cholerae SAD30 (LB); 384-well bacterial growth screen at 25 uM, OD600 relative to DMSO control

Point of comparison: `CC1Cc2cc(C(=O)CCl)ccc2N1S(C)(=O)=O` (stereo not shown) [10-A04, 2-chloro-1-(1-methanesulfonyl-2-methyl-2,3-dihydro-1H-indol-5-yl)ethan-1-one], “% of control remaining” value 89.6162%. Against it:
- CCN(CC)S(=O)(=O)c1cccc(NC(=O)CCl)c1 [4-M07, 2-chloro-N-[3-(diethylsulfamoyl)phenyl]acetamide] — higher, 105.931%
- C=CC(=O)N1CCC(C(=O)N[C@H]2CCC[C@H]2O)CC1 [2-K04, N-[(1S,2R)-2-hydroxycyclopentyl]-1-(prop-2-enoyl)piperidine-4-carboxamide] — higher, 95.9085%
- C=CC(=O)N1CCC(n2ncc3ccccc32)CC1 [1-K22, 1-[4-(1H-indazol-1-yl)piperidin-1-yl]prop-2-en-1-one] — higher, 95.6652%
- CC(Cl)C(=O)Nc1nc(-c2ccccc2)cs1 (stereo not shown) [6-L10, 2-chloro-N-(4-phenyl-1,3-thiazol-2-yl)propanamide] — lower, 85.6953%
- C=CC(=O)N1CCOCC1c1cc(F)cc(F)c1 (stereo not shown) [2-O16, 1-[3-(3,5-difluorophenyl)morpholin-4-yl]prop-2-en-1-one] — higher, 92.203%
- CN1C(=O)Cc2cc(C(=O)CCl)ccc21 [10-G07, 5-(2-chloroacetyl)-1-methyl-2,3-dihydro-1H-indol-2-one] — lower, 54.3931%
- O=CN1CCc2cc(C(=O)CCl)ccc21 [10-K20, 5-(2-chloroacetyl)-2,3-dihydro-1H-indole-1-carbaldehyde] — lower, 27.1186%
- CCC(=O)N1CCc2cc(C(=O)CCl)ccc21 [10-C22, 1-[5-(2-chloroacetyl)-2,3-dihydro-1H-indol-1-yl]propan-1-one] — higher, 119.54%
- O=C(CCl)c1c[nH]c(C(=O)N2CCCC2)c1 [10-A16, 2-chloro-1-[5-(pyrrolidine-1-carbonyl)-1H-pyrrol-3-yl]ethan-1-one] — higher, 108.475%
- O=C(CCl)NCCS(=O)(=O)N1CCc2ccccc21 [6-H04, 2-chloro-N-[2-(2,3-dihydro-1H-indole-1-sulfonyl)ethyl]acetamide] — higher, 103.138%
- O=C(CCl)c1ccc2c(c1)CCN(C(=O)C(F)(F)F)C2 [10-E09, 1-[6-(2-chloroacetyl)-1,2,3,4-tetrahydroisoquinolin-2-yl]-2,2,2-trifluoroethan-1-one] — higher, 98.6558%
- O=C(CCl)c1cc2c3c(c1)CC(=O)N3CCC2 [10-G16, 6-(2-chloroacetyl)-1-azatricyclo[6.3.1.0,4,12]dodeca-4(12),5,7-trien-2-one] — lower, 27.7421%
- CCS(=O)(=O)N1CCc2cc(C(=O)CCl)ccc21 [10-E18, 2-chloro-1-[1-(ethanesulfonyl)-2,3-dihydro-1H-indol-5-yl]ethan-1-one] — lower, 27.8979%
- N#Cc1ccc2c(c1)CCN2C(=O)CCl [5-N09, 1-(2-chloroacetyl)-2,3-dihydro-1H-indole-5-carbonitrile] — higher, 93.4748%
- CS(=O)(=O)N1CCCc2cc(C(=O)CCl)ccc21 [10-H19, 2-chloro-1-(1-methanesulfonyl-1,2,3,4-tetrahydroquinolin-6-yl)ethan-1-one] — lower, 22.9106%
